# From PubChem
# In the library only some 10% were active in any assay of this set; here they are far more common.
# KB-V1 cytotox: qHTS assay for MDR1-selective chemotherapeutics: Primary screen using the drug-selected MDR subline cells KB-V1. actives 3.4% (n = 400,000). KB-V1 MDR cells viability, CellTiter-Glo, 72 h. Potency, µM (top dose mostly 46.1 µM), hits mostly cytotoxic; note: % is set by controls: 0 for no effect and ±100 for the full control effect; nearly all actives have a fitted effect of over 60% in size
#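 qHTS viability screen in drug-selected KB-V1 MDR cells: 72 h compound treatment at 37 degrees C, ATP luminescence end point.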
# VP16 counter: VP16 counterscreen qHTS for inhibitors of ROR gamma transcriptional activity. Drosophila S2 Gal4-VP16 UAS-luciferase, luminescence, 20 h. actives 3.5% (n = 310,000). Potency, µM (top dose mostly 53.6 µM), without a hit: top-dose activity, negative = inhibition, usual class: inhibitors;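 note: Gal4-VP16 expression switched on by copper sulfate through the metallothionein promoter; % is set by controls: 0 for no effect and ±100 for the full control effect; nearly all actives have a fitted effect of over 50% in size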
# SW480 rereplic: A quantitative high throughput screen for small molecules that induce DNA re-replication in SW480 colon adenocarcinoma cells | SW480 DNA re-replication, Hoechst DNA content imaging, 48 h | Potency, µM (highest dose often 46.1 µM), inactives show at the top dose re-replication activation, usual class: activators | actives 1.8% (n = 340,000) | AID 624297, 2012; note: % of control where 0% means no effect; nearly all actives have a fitted effect of over 55% in size
#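 Quantitative HTS format with DMSO vehicle controls; 48 hr drug incubation at 37 C, then 40 min Hoechst staining and scanning imager measurement at 405 nm excitation.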
# RORgamma inh: qHTS for inhibitors of ROR gamma transcriptional activity; Nuclear receptor ROR-gamma (Mus musculus), P51450; AID 2551, 2010; actives 5.4% (n = 310,000); Potency, µM (highest dose often 53.6 µM), for the others: at the top dose activity change, negative = inhibition, actives largely listed as inhibitors; Drosophila S2 Gal4-RORgamma UAS-luciferase reporter, 20 h; note: % is set by controls: 0 for no effect and ±100 for the full control effect; nearly all actives have a fitted effect of over 60% in size
# Target sequence (P51450 whole entry, looked up, the tested form may be a part): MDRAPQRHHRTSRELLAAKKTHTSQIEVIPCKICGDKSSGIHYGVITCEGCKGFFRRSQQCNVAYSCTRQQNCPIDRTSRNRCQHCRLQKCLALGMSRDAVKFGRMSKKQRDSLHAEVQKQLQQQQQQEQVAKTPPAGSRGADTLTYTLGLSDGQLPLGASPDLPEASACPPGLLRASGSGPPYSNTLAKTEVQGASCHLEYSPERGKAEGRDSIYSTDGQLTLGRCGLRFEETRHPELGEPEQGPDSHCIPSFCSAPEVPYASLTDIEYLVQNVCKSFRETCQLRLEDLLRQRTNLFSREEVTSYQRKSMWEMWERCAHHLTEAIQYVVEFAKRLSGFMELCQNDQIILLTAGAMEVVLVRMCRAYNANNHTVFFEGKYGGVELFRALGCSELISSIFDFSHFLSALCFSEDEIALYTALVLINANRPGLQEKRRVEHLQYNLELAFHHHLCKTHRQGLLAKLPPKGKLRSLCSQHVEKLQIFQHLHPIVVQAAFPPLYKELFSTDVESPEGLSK
#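 Stably transfected Drosophila Schneider cells are the test system, with ROR gamma fused to Gal4 and luciferase under UAS control; luminescence is read after 20 hr of 700 uM copper sulfate induction at ambient temperature.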
# MCF10A rerep: A quantitative high throughput screen for small molecules that induce DNA re-replication in MCF 10a normal breast cells; actives 2.9% (n = 350,000); Potency, µM (doses to about 46.1 µM), inactives show at the top dose activity, positive = re-replication, hits mostly activators; MCF 10A DNA re-replication, Hoechst nuclear intensity, 48 h; note: % of control where 0% means no effect; nearly all actives have a fitted effect of over 50% in size
# KB-3-1 tox: qHTS assay for MDR1-selective chemotherapeutics: Primary screen using the parental adenocarcinoma cell KB-3-1. KB-3-1 viability, CellTiter-Glo ATP luminescence, 72 h. Potency, µM (doses to about 46.1 µM), usual class: cytotoxic. actives 1.4% (n = 400,000); note: % is set by controls: 0 for no effect and ±100 for the full control effect; nearly all actives have a fitted effect of over 60% in size
#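 Using CellTiter-Glo luminescence, growth of non-resistant KB-3-1 adenocarcinoma cells is assessed 72 h after pin-tool compound addition at 37 °C. Normalized responses across the concentration series yield fitted curves.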
# The depositor's hits bear a star; i = inactive; ? = inconclusive; · = no result shown; ! = not active in a repeat; [ ] = remark or other dose. Calls come from the whole dose curve; as a rule, active = well fitted curve in the direction sought with a large enough effect; inconclusive = small, poorly fitted or top-dose-only effect, or another doubt; inactive = no such curve, though single readings can be large; an effect the other way counts as inactive or inconclusive. Potency is the fitted concentration of half-maximal effect.
SMILES,KB-V1 cytotox,VP16 counter,SW480 rereplic,RORgamma inh,MCF10A rerep,KB-3-1 tox
O=C(NC1CCCc2c1cnn2-c1ccccc1F)c1ccccn1 (centres undefined),?,3.2%,-0.3%,52.1%,-2.8%,i
CN(Cc1ccccc1)C(=O)c1c[nH]c2ccc(S(=O)(=O)Nc3ccccc3F)cc2c1=O,i,·,·,·,·,i
O=[N+]([O-])c1cc2cccnc2c2ncccc12,i,2.0%,14.6µM*,-17.7%,0.0%,0.116µM*
COC(=O)Cc1c[nH]c2cccc(OCC(O)CN(Cc3ccccc3)C(C)C)c12 (centres undefined),?,-9.8%,10.2%,8.5%,13.3%,i
CCCOc1cccc(C2c3c(oc4ccc(F)cc4c3=O)C(=O)N2CCc2ccc(OC)cc2)c1 (centres undefined),i,·,·,·,·,i
CCCCC(=O)NC(=S)Nc1ccc(S(=O)(=O)N2CCCC2)cc1,?,-19.7%,-1.6%,12.6µM*,?,i
CCNC(=S)NNC(=O)c1cc(-c2ccc(OCC)cc2)nc2ccccc12,i,0.6%,?,19.7%,29.2%,?
Cc1cccc(NC(=S)N2CCCCCC2)c1,i,?,-0.4%,?,?,i
C=CCc1cccc(/C=N/NC(=O)C[n+]2ccccc2)c1O,i,-11.3%,?,?,24.7%,?
CCOc1ccc(C2=Nn3c(nnc3-c3ccc(OC)cc3)SC2)cc1,3.26µM*,-5.0%,5.8µM*,-1.9%,?,2.91µM*
COCCNC(=O)C1(C)CCCN(Cc2noc(-c3ccccc3OC)n2)C1 (centres undefined),i,·,·,·,·,i
COc1ccc2nc(NC(=O)CCn3cccc3)sc2c1,18.4µM*,0.1%,1.1%,11.8%,2.4%,i
Cc1ccc([N+](=O)[O-])cc1Nc1nc(N2CCCC2)nc(N2CCCC2)n1,i,1.0%,-0.5%,-7.6%,?,i
CS(=O)(=O)Nc1nc2n(n1)C(c1ccc(F)cc1)CC(c1ccccc1)N2 (centres undefined),i,-6.5%,-16.7%,-9.6%,0.9%,i
COC(=O)c1cccc(Cn2nc(C)c([N+](=O)[O-])c2C)c1,?,14.8%,0.3%,38.0%,3.6%,i
C=CCOC(=O)CSCC(NC(=O)OC(C)(C)C)C(=O)OCC (centres undefined),i,11.2µM*,3.0%,8.91µM*,0.8%,i
Cc1ccc2c(C(=O)CNC3=NCCS3)c(C)[nH]c2c1,?,·,·,·,·,i
CC(NC(=O)CCn1c(=S)[nH]c2ccsc2c1=O)c1ccccc1 (centres undefined),i,-1.2%,-3.1%,-24.7%,-2.5%,i
c1ccc(CNc2ncnc3sccc23)cc1,i,17.8µM*,-15.9%,-11.8%,-4.2%,i
NC(=S)NN=C(c1ccccc1)c1ccccc1,i,?,-9.4%,7.08µM*,4.2%,i
CCC1(C)Cc2ccccc2-c2nc(NN)[nH]c(=O)c21 (centres undefined),i,?,-13.1%,15.8µM*,7.7%,i
O=C(Cc1ccc(F)cc1)Nc1nnc(-c2ccc(F)cc2)o1,i,1.41µM*,?,?,1.9%,?
Cc1cc(C)cc(OCC(=O)Nc2ccccc2N2CCCCC2)c1,i,4.8%,?,9.4%,8.2µM*,i
COc1ccc(-n2c(=O)c(CCc3ccccc3)nc3cnc(OC)nc32)cc1,·,-18.2%,·,17.6%,·,·
CCN(CC)CCCNc1nc(-n2nc(C)cc2C)nc2sc3c(c12)CC(C)(C)OC3,i,?,?,12.6µM*,3.8%,i
SMILES,KB-V1 cytotox,VP16 counter,SW480 rereplic,RORgamma inh,MCF10A rerep,KB-3-1 tox
CCCCn1c(SCC(=O)c2ccccc2)nc2sc3c(c2c1=O)CCCC3,i,·,·,·,·,i
Cc1ccc(NC(=O)NNC(=O)Cn2nc(-c3ccccc3)c(-c3ccccc3)c(C#N)c2=O)cc1,i,-8.6%,2.91µM*,3.7%,1.46µM*,6.51µM*
O=C(Nc1ccccn1)C(=O)Nc1ccccn1,i,12.6µM*,-13.1%,10µM*,-3.3%,i
COC(=O)C1=CN(C2CCCCC2)C=C(C(=O)OC)C1c1ccc2c(c1)OCO2,i,1.8%,7.31µM*,1.5%,13µM*,i
CN(C)c1ncc2nc(-c3cccc(C#N)c3)c(=O)n(C[C@H]3CCCO3)c2n1,·,5.6%,·,-15.4%,·,·
O=C(CN1CCN(Cc2ccc(Cl)cc2)CC1)N/N=C/C=C/c1ccccc1[N+](=O)[O-],i,13.0%,18.1%,3.0%,?,20.6µM*
CSc1ccccc1NC(=O)C1=CC(c2ccc3c(c2)OCO3)=NS(=O)(=O)N1C,i,·,·,·,·,i
CN(C)c1ccc(-c2ccc3ccccc3n2)cc1,i,·,·,·,·,i
CC1=C(C(=O)Nc2ccccc2)C(c2ccc(O)cc2)n2nc(-c3ccc(Cl)cc3)nc2N1 (centres undefined),i,·,·,·,·,i
CCCCOc1ccccc1C1C(C(=O)OC)=CN(CC)C=C1C(=O)OC,i,0.4%,11.6µM*,2.7%,?,i
CN(Cc1ccc(C(F)(F)F)cc1)C(=O)c1ccc(Oc2ccccc2)cc1,i,0.0%,-1.5%,0.1%,16.4µM*,?
CCCCCCCC/C=C\CCCCCCCC(=O)NCCc1ccc(O)c(O)c1,?,17.8µM*!,-33.1%,?,0.9%,?
Cc1ccc(C)c(NC(=O)CSc2ccc(S(=O)(=O)N3CCCC3)cn2)c1,i,·,3.0%,·,6.5%,i
CCOc1ccccc1CNS(=O)(=O)c1ccc(-c2cnc(C3CC3)o2)cc1,1.46µM*!,?,?,15.0%,1.3µM*,1.16µM*
COC(=O)c1cc(=O)nc(NNC(C)=O)s1,i,·,·,·,·,i
Cc1cccc(N=Cc2cc3c(cc2[N+](=O)[O-])OCO3)c1,i,5.4%,9.4%,-27.3%,15.6%,i
O=C1c2ccccc2C(=O)N1N(c1ccccc1)c1ccccc1,·,·,0.9%,·,-43.1%,·
Cc1c(Cl)cccc1Nc1nc(N)nc(CSc2ncccn2)n1,18.4µM*,20.6%,?,?,18.0%,i
